PubChem BioAssay (EPA / NIEHS)
Values joined by “and” are separate entries in the source; they are usually repeats but may differ in a detail not shown here. Identical values can stand only once. Active and inactive are the calls of the source. The calls were made as follows: active = hit-call score of the fitted dose curve at least 0.9, where 1 is the maximum; inactive = score below 0.9.

Read-out: Cytochrome P450 3A4 (Homo sapiens) (UniProt P08684)
Assay: LTEA_HepaRG_CYP3A4: Life Technologies and Expression Analysis (LTEA) Assay for CYP3A4 using HepaRG (AID 2283487)
Conditions: mRNA level, 48 h; actives raise or lower the signal
Method: LTEA_HepaRG is a cell based, multiplexed-readout assay that uses HepaRG, a human liver cell line, with measurements taken at 48 hours after chemical dosing on a 96-well plate.LTEA_HepaRG_CYP3A4 is one of 102 assay component(s) measured in the LTEA HepaRG cell culture assay. It is a marker of NR mediated metabolism.Data from the assay component LTEA_HepaRG_CYP3A4 was analyzed into 1 endpoint. This assay endpoint, LTEA_HepaRG_CYP3A4, was analyzed with bidirectional fitting relative to DMSO as the negative control and baseline of activity. Using a type of inducible reporter, measures of mRNA induction for gain or loss-of-signal activity can be used to understand regulation of transcription factor activity. To generalize the intended target to other relatable targets, this assay endpoint is annotated to the cyp intended target family, where the subfamily is xenobiotic metabolism.
A total of 1060 chemcials from the ToxCast library were tested in eight-point concentration-response experiments. Cell culture and cytotoxicity assays were conducted at Thermo Fisher Scientific's Custom Services facility (Madison, WI). A single lot of human HepaRG cells (Thermo Fisher Scientific, Frederick, MD) was used for the cell culture experiments. 96-well format collagen type I coated plates of human HepaRG cells were prepared using established methods. Briefly, cryopreserved HepaRG cells were thawed, plated at a density of approximately 100,000 cells/well in HepaRG Thaw, Plate, and General Purpose media (HPRG770, Thermo Fisher Scientific), and incubated for 48 hours. 0.5% DMSO was selected as vehicle control to balance the requisite need of DMSO in HepaRG cultures to maintain differentiation (for example, baseline metabolism, proportions of hepatocytes vs. cholangiocytes), while enabling further hepatic receptor pathway activation (for example, PXR and CAR) in response to chemical exposure. 48 hours after plating, the culture medium was replaced with HepaRG Serum-Free Incudtion Media. Cells were exposed to each test chemical in duplicate and maintained in CO2 incubators for another 48 hours. Chemical plates were thawed to room temperature and 200x concentrations of treatment groups were prepared. 8-point conentration-reponse curves were made with the highest exposure at 100 uM, followed by half-log dilutions, all in 0.5% DMSO. Each test plate contained variouse controls, induction positive controls (1mM phenobarbital), cytotoxicity positive controls ([…] aflatoxin B1), vehicle controls (0.5% DMSO), and total lysis controls (0.5% DMSO). Cell morphology images were taken using an Essen IncuCyte FLR automated microscope, with six 96-well plates imaged in about 24 minutes. Images were captured and exported and JPEG files. Spent culture media was transfered to black-well plates for the LDH assay, and remaining media was sorted at -80 C for later use. Cells were treated with RLT buffer and frozen until shipped for gene expression analysis. Total RNA was isolated from the cell suspension in 75 uL of Buffer RLT (Qiagen, Germantown, MD 20874) by Quintiles/Expression Analysis (Durham, NC) using a custom isolation procedure. Total RNA from each plate well was transferred to a preamplification plate. Fluidigm's 96.96 Dynamic ArrayTM (Fluidigm, Amsterdam, the Netherlands) technology was used for gene expression analyses by quantitative reverse transcription polymerase chain reaction (qRT-PCR, performed by Quintiles/Expression Analysis, Durham, NC)89. Standard TaqManTM Assays (Applied Biosystems/ThermoFisher Scientific, Foster City, CA) were used to assess the expression of 93 genes selected based on their selectivity and sensitivity to important hepatic receptors known to be modulated by environmental chemicals; importance in human hepatocyte functionality; and hepatotoxicity. […]

Chain of Cytochrome P450 3A4 (Homo sapiens) (P08684 whole entry, looked up): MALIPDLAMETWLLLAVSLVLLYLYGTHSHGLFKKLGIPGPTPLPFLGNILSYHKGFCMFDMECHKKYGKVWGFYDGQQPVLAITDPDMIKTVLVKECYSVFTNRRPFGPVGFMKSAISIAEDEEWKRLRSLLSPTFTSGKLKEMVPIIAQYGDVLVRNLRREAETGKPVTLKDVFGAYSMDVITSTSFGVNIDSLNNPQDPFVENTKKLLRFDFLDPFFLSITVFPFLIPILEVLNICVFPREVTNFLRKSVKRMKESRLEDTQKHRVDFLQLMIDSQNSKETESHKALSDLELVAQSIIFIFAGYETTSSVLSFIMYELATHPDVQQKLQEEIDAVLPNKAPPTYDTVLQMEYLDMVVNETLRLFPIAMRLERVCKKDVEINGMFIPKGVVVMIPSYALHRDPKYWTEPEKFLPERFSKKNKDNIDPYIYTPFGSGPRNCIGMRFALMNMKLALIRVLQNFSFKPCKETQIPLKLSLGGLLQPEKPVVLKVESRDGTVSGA

| SMILES | outcome | AC50 |
| --- | --- | --- |
| CCCOC(=O)c1ccc(C(=O)OCCC)nc1 | inactive |  |
| COC(=O)c1ccccc1C(=O)O | inactive |  |
| CCCOC(=O)NCCCN(C)C | inactive |  |
| O=C(O)C1(C(=O)Nc2ccc(Cl)cc2Cl)CC1 |  | 75.4 µM (active) |
| CCCCOC(=O)C(C)Oc1ccc(Oc2ccc(C(F)(F)F)cn2)cc1 (stereo not given) | inactive |  |
| CN(C)C(=O)Nc1ccc(Cl)c(Cl)c1 | inactive |  |
| Cc1nn(C)c(Oc2ccccc2)c1C=NOCc1ccc(C(=O)OC(C)(C)C)cc1 |  | 1.84 µM (active) |
| OB(O)O | inactive |  |
| C#CCOC(=O)[C@@H](C)Oc1ccc(Oc2ncc(Cl)cc2F)cc1 | inactive |  |
| CCOC(=O)COc1cc(-n2ncc(C(F)(F)F)c(C)c2=O)c(F)cc1Cl |  | 50 µM (active) |
| C[C@]12CC[C@@H]3c4ccc(O)cc4C[C@@H](CCCCCCCCCS(=O)CCCC(F)(F)C(F)(F)F)[C@H]3[C@@H]1CC[C@@H]2O (stereo not given in full) |  | 31.1 µM (active) |
| CCCN(CCC)c1c([N+](=O)[O-])cc(C(F)(F)F)c(N)c1[N+](=O)[O-] |  | 7.3 µM (active) |
| COc1c(Cl)ccc(Cl)c1C(=O)O | inactive |  |
| CCC(C)OC(=O)N1CCCCC1CCO (stereo not given) |  | 50 µM (active) |
| CCNc1nc(N)nc(Cl)n1 |  | 3.18 µM (active) |
| COC(=O)c1ccc(I)cc1S(=O)(=O)NC(=O)Nc1nc(C)nc(OC)n1 |  | 29.3 µM (active) |
| CSC(=O)c1cccc2nnsc12 | inactive |  |
| S=C([S-])NCCNC(=S)[S-].[Mn+2] |  | 3.36 µM (active) |
| O=C(O)c1ccccc1 | inactive |  |
| CCOC(=O)NCCOc1ccc(Oc2ccccc2)cc1 |  | 87.8 µM (active) |

| SMILES | outcome | AC50 |
| --- | --- | --- |
| C#C[C@]1(O)CC[C@H]2[C@@H]3CCC4=CC(=O)CC[C@@H]4[C@H]3CC[C@@]21CC | inactive |  |
| CCCCCOC(=O)COc1cc(N2C(=O)C3=C(CCCC3)C2=O)c(F)cc1Cl |  | 28 µM (active) |
| O=C(c1ccc(O)cc1O)c1ccc(O)cc1O | inactive |  |
| CC(=O)[C@H]1CC[C@H]2[C@@H]3CCC4=CC(=O)CC[C@]4(C)[C@H]3CC[C@]12C |  | 36 µM (active) |
| CC(C)(c1ccc(O)cc1)c1ccc(O)cc1 | inactive |  |
| CCCN(CCC)C(=O)SCC | inactive |  |
| COC(=O)CSc1cc(N=c2sc(=O)n3n2CCCC3)c(F)cc1Cl |  | 13.5 µM (active) |
| Oc1ccc(C(c2ccc(O)cc2)C(Cl)(Cl)Cl)cc1 |  | 78.7 µM (active) |
| CCOC(=O)C(C)Oc1ccc(Oc2nc3ccc(Cl)cc3o2)cc1 (stereo not given) | inactive |  |
| CCSC(=O)N(CC(C)C)CC(C)C | inactive |  |
| c1ccc(Nc2ccccc2)cc1 | inactive |  |
| CC(C)(C)[C@@H](O)[C@@H](Cc1ccc(Cl)cc1)n1cncn1 |  | 7.74 µM (active) |
| CCCCC(CC)CN1C(=O)C2C3C=CC(C3)C2C1=O (stereo not given) |  | 91 µM (active) |
| CCN(Cc1c(F)cccc1Cl)c1c([N+](=O)[O-])cc(C(F)(F)F)cc1[N+](=O)[O-] |  | 8.01 µM (active) |
| CCCCOC(=O)[C@@H](C)Oc1ccc(Oc2ccc(C(F)(F)F)cn2)cc1 | inactive |  |
| S=C(S)NCCNC(=S)S.[Mn+2].[S-]C([S-])=NCCN=C([S-])[S-].[Zn+2] |  | 827 nM (active) and 1.11 µM (active) and 1.02 µM (active) |
| O=C(c1ccccc1)C1CCCCC1 | inactive |  |
| COCCO | inactive |  |
| CCOC(=O)C(C)Oc1ccc(Oc2cnc3cc(Cl)ccc3n2)cc1 (stereo not given) | inactive |  |
| CC1(C)C(C=C(Cl)Cl)C1C(=O)OCc1cccc(Oc2ccccc2)c1 (stereo not given) |  | 22.6 µM (active) |
